Source: PubChem BioAssay (Tox21)
Records with an inconclusive call do not appear. Active and inactive are the calls of the source. Unless noted, the call rests on the fitted dose curve.

Tests used:
[1] = Nuclear factor erythroid 2-related factor 2/antioxidant responsive element (Nrf2/ARE) small molecule agonists: qHTS cell viability counter screen in human keratinocytes (AID 1919968; active means well fitted curve in the direction sought with a large enough effect in the repeat runs; an effect the other way counts as inactive or inconclusive; further: nearly all actives have a fitted effect of over 55% in size)
Outline: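 KeratinoSens cells (HaCaT keratinocytes stably carrying an ARE-luciferase reporter) were seeded at 1,500 cells/well and rested 5 h at 37 C/5% CO2. They were then exposed to compounds in DMSO for 23 h. Viability was read by CellTiter-Fluor fluorescence after 1 h.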

[2] = target: Gonadotropin-releasing hormone receptor (Homo sapiens) (UniProt P30968); assay: Human gonadotropin-releasing hormone receptor (GnRHR) small molecule agonists, calcium flux assay in GnRHR-HEK293 cells (AID 1920063); further: nearly all actives have a fitted effect of over 35% in size
Gonadotropin-releasing hormone receptor (Homo sapiens), sequence (P30968 whole entry, looked up): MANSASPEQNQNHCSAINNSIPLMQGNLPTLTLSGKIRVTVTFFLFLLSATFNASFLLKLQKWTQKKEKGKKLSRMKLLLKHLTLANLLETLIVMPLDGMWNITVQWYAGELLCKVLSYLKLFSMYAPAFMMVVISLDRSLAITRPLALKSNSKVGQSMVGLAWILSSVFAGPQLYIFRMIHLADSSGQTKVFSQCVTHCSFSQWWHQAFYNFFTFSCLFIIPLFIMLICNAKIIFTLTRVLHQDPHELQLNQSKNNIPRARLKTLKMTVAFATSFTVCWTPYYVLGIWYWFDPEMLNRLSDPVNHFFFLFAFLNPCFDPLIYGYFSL
Outline: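 HEK293 cells stably expressing human GnRHR were plated 18 h at 37 °C, loaded with calcium dye 1 h at 37 °C, then given compound in agonist mode; fluorescence (Ex/Em 480/540) read kinetically for 3 min at 1 s intervals.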

[3] = target: KiSS-1 receptor (Homo sapiens) (UniProt Q969F8); assay: Human kisspeptin (KISS1R) small molecule agonists, calcium flux assay in KISS1R-HEK293 cells (AID 1920064; active means well fitted curve in the direction sought with a large enough effect in the repeat runs; an effect the other way counts as inactive or inconclusive)
KiSS-1 receptor (Homo sapiens), sequence (Q969F8 whole entry, looked up): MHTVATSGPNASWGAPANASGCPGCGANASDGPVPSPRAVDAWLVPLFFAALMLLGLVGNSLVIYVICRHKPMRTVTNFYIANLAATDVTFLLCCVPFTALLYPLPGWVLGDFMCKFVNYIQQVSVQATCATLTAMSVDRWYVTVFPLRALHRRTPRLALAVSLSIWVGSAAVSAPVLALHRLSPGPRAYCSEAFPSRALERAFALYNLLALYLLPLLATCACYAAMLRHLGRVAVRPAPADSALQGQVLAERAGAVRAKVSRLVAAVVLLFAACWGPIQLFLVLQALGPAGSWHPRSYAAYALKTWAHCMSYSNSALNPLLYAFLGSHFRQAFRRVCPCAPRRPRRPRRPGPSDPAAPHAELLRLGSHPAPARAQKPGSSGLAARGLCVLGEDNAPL
Outline: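 HEK293 cells stably expressing human KISS1R were plated 18 h at 37 °C, loaded with calcium dye for 1 h at 37 °C, then given compound by pin tool. Fluorescence (Ex/Em 480/540) was read kinetically for 3 min.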

[4] = G protein-coupled receptor (GPCR) small molecule agonists, calcium flux assay: HEK293 wild type cell line counter screen (AID 1920065)
Outline: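 Cells were plated and cultured 18 h at 37 C/5% CO2, then loaded with calcium dye for 1 h at 37 C. Compounds in DMSO were pin-transferred in agonist mode, and fluorescence (Ex/Em 480/540) was read kinetically for 3 min at 1 s intervals.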

[5] = p53 small molecule agonists, cell-based qHTS assay with human liver microsomes (AID 1963577);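 further: p53 response element beta-lactamase reporter cells with liver microsomes plus NADPH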
Outline: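 With metabolic activation: human liver microsomes (0.5 mg/mL final) plus NADPH (0.5 mg/mL final) added alongside compounds to p53RE-bla cells; 16 h 37 C exposure; beta-lactamase read by LiveBLAzer fluorescence.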

[6] = p53 small molecule agonists, cell-based qHTS assay with rat liver microsomes (AID 1963578)
Outline: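 Metabolic activation by rat liver microsomes and NADPH, each 0.5 mg/mL final, added right after compounds to p53RE-bla reporter cells (4,000/well, plated 5 h earlier). 16 h at 37 C, then LiveBLAzer substrate for 2 h at room temperature in the dark; fluorescence read-out.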

[7] = p53 small molecule agonists, cell-based qHTS assay with human liver microsomes: qHTS cell viability counter screen (AID 1963579); further: nearly all actives have a fitted effect of over 45% in size
Outline: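 Metabolic activation used human liver microsomes and NADPH, both 0.5 mg/mL final, over 16 hours at 37 C on p53RE-bla cells (4,000/well). Cytotoxicity measured by CellTiter-Glo luminescence, 30 min at room temperature.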

[8] = p53 small molecule agonists, cell-based qHTS assay with rat liver microsomes: qHTS cell viability counter screen (AID 1963580); further: nearly all actives have a fitted effect of over 45% in size
Outline: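 In HCT-116 cells carrying a p53 response element-bla reporter, compounds were metabolically activated in situ by rat liver microsomes with NADPH over 16 h. Cell ATP content then served as the cytotoxicity measure.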

[9] = p53 small molecule agonists, cell-based qHTS assay: qHTS cell viability counter screen (AID 1963581); further: nearly all actives have a fitted effect of over 45% in size
Outline: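 p53RE-bla HCT-116 cells were exposed to compounds for 16 h at 37 C; after the beta-lactamase FRET read in the same wells, CellTiter-Glo was added and luminescence (intracellular ATP) read after 30 min at room temperature.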

[10] = p53 small molecule agonists, cell-based qHTS assay (AID 1963582; active means well fitted activation curve with a large enough effect in the signal ratio in the repeat runs, not every such curve was filed as active; the % refers to the signal ratio)
Outline: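 p53RE-bla beta-lactamase reporter cells rested 5 h at 37 C/5% CO2, then received compounds in DMSO by pin transfer and were incubated 16 h at 37 C. LiveBLAzer B/G FRET substrate was loaded for 2 h at room temperature before fluorescence reading.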

[11] = target: 5-hydroxytryptamine receptor 2A (Homo sapiens) (UniProt P28223); assay: 5-hydroxytryptamine receptor 2A (HTR2A) small molecule antagonists, cell-based qHTS assay (AID 1963586); further: nearly all actives have a fitted effect of over 45% in size
5-hydroxytryptamine receptor 2A (Homo sapiens), sequence (P28223 whole entry, looked up): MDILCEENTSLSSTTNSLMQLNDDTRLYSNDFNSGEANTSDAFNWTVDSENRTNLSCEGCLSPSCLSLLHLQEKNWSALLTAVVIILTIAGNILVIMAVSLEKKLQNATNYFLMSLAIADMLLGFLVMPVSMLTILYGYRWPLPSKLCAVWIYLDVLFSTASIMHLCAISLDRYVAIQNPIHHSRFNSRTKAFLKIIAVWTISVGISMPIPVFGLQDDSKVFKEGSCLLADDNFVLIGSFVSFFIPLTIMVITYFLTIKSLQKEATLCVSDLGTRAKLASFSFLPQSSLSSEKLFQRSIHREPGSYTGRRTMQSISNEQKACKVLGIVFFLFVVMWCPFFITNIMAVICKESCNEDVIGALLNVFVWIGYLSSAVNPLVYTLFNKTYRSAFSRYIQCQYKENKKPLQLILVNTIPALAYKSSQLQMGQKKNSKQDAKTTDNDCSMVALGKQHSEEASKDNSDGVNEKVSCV
Outline: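 Antagonist-mode intracellular calcium assay: DOI (4 nM) added after 5 min compound pre-incubation at room temperature to dye-loaded HTR2A-CHO cells. Fluorescence followed for 3 min, sampled every second.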

[12] = target: 5-hydroxytryptamine receptor 2A (Homo sapiens) (UniProt P28223); assay: 5-hydroxytryptamine receptor 2A (HTR2A) small molecule agonists, cell-based qHTS assay (AID 1963587); further: nearly all actives have a fitted effect of over 30% in size
Outline: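 HTR2A-CHO cells, plated 18 h at 37 C/5% CO2, dye-loaded 1 h at 37 C; compounds in DMSO added by pin tool (agonist mode). Intracellular calcium flux read as kinetic fluorescence on FDSS over 2 min at 1 s intervals.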

[13] = target: Muscarinic acetylcholine receptor M1 (Homo sapiens) (UniProt P11229); assay: Cholinergic receptor muscarinic 1 (CHRM1) small molecule antagonists, cell-based qHTS assay (AID 1963588); further: nearly all actives have a fitted effect of over 40% in size
Muscarinic acetylcholine receptor M1 (Homo sapiens), sequence (P11229 whole entry, looked up): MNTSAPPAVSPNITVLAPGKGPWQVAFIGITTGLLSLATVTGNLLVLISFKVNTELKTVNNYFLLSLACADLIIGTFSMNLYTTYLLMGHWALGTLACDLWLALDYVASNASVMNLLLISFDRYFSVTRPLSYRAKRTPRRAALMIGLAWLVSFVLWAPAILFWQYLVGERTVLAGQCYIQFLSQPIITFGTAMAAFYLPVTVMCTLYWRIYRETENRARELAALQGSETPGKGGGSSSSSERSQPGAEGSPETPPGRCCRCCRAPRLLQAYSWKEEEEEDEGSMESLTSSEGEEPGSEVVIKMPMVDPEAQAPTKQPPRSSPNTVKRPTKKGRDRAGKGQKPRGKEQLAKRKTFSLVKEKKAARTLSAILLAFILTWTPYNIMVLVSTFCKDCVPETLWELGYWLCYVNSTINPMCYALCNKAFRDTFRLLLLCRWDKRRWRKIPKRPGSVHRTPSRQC
Outline: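 CHRM1-CHO calcium-flux assay, antagonist mode. Cells were seeded 18 h, dye-loaded 1 h at 37 C and given compound for 5 min at RT, then acetylcholine was added at 50nM. FDSS fluorescence was read 3 min; 15 concentrations, three runs.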

[14] = target: Muscarinic acetylcholine receptor M1 (Homo sapiens) (UniProt P11229); assay: Cholinergic receptor muscarinic 1 (CHRM1) small molecule agonists, cell-based qHTS assay (AID 1963589); further: nearly all actives have a fitted effect of over 35% in size
Outline: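 CHO cells stably expressing human CHRM1, seeded 18 h at 37 C/5% CO2, dye-loaded 1 h at 37 C, then given compound in agonist mode; intracellular calcium fluorescence read kinetically at 1 s intervals. Fifteen concentrations, three independent runs.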

[15] = cAMP Responsive Elements (CRE) small molecule agonists, cell-based qHTS assay (AID 1963590)
Outline: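 CRE-bla HEK 293T cells in DMEM with 10% dialyzed FBS, NEAA, pyruvate and 25 mM HEPES were plated 18 h at 37 C/5% CO2, then exposed to compounds in DMSO for 3 h before LiveBLAzer B/G FRET substrate addition.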

[16] = cAMP Responsive Elements (CRE) small molecule antagonists, cell-based qHTS assay (AID 1963591; active means well fitted inhibition curve with a large enough effect in the signal ratio in the repeat runs, not every such curve was filed as active; the % refers to the signal ratio)
Outline: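 CRE-bla HEK293T cells were plated 18 h at 37 °C/5% CO2, pinned with compound in DMSO, then stimulated with NKH477 at 0.25 uM final for 3 h. LiveBLAzer B/G FRET substrate was added and plates incubated 2 h at room temperature.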

[17] = target: D(2) dopamine receptor (Homo sapiens) (UniProt P14416); assay: Dopamine D2 receptor (DRD2) small molecule agonists, cell-based qHTS assay (AID 1963594); further: nearly all actives have a fitted effect of over 35% in size
D(2) dopamine receptor (Homo sapiens), sequence (P14416 whole entry, looked up): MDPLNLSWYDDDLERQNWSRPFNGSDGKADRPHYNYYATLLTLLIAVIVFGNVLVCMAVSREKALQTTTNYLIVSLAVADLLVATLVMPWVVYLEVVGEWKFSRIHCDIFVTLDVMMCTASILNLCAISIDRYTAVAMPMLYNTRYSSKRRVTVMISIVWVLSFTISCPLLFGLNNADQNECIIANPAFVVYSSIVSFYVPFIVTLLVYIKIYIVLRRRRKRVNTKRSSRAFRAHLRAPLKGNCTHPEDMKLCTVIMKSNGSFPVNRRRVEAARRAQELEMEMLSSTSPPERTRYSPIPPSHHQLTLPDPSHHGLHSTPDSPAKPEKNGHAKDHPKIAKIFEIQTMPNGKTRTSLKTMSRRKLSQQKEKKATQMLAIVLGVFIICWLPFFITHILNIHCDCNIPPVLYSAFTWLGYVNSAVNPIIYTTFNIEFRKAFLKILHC
Outline: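 HEK293 cells stably expressing DRD2 were cultured 24 h at 37 C, then given Ro20-1724 (0.1 mM final) and compounds for 10 min at room temperature. NKH477 (200nM) was then added for 30 min. cAMP was read by HTRF.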

[18] = target: Beta-2 adrenergic receptor (Homo sapiens) (UniProt P07550); assay: Adrenergic beta2 receptor (ADRB2) small molecule agonists, cell-based qHTS assay (AID 1963593);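 further: CHO cells stably overexpressing human ADRB2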
Beta-2 adrenergic receptor (Homo sapiens), sequence (P07550 whole entry, looked up): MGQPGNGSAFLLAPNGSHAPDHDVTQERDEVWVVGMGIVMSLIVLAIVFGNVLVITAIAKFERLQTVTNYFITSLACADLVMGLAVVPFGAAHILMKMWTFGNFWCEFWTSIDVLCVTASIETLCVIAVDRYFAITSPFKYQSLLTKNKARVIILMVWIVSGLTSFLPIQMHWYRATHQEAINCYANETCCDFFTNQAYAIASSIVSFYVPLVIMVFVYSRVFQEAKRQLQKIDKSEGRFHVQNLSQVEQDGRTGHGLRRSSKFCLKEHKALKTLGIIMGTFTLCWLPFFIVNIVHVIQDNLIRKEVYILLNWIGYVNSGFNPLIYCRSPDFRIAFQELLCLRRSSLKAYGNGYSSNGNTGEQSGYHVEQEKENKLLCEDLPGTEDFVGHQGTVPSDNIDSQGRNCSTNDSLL
Outline: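 CHO cells stably over-expressing ADRB2 were plated overnight at 37C, then dosed with compounds plus a stimulation mix containing 100uM IBMX and 25uM Ro-20-1724 for 0.5hr at room temperature. cAMP was measured by HTRF competition, 1hr.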

[19] = target: Beta-2 adrenergic receptor (Homo sapiens) (UniProt P07550); assay: Adrenergic beta2 receptor (ADRB2) small molecule antagonists, cell-based qHTS assay (AID 1963592); further: series mostly up to about 92 µM; nearly all actives have a fitted effect of over 50% in size
Outline: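 Cells (CHO, stable ADRB2 overexpression) incubated 18-20hr at 37C; compounds added from DMSO; agonist mix (1nM isoproterenol, 100uM IBMX, 25uM Ro-20-1724) added; 0.5hr RT; d2-cAMP and anti-cAMP-cryptate added; 1hr RT; 665/615 nm read.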

[20] = target: D(2) dopamine receptor (Homo sapiens) (UniProt P14416); assay: Dopamine D2 receptor (DRD2) small molecule antagonists, cell-based qHTS assay (AID 1963595; active means well fitted inhibition curve with a large enough effect in the signal ratio in the repeat runs, with a control signal flat; the % refers to the signal ratio)
Outline: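 Antagonist mode in DRD2-HEK293 cells: after compound addition with 0.1 mM Ro20-1724, cells received quinpirole (12 nM) and NKH477 (200 nM) for 30 min at room temperature; HTRF cAMP read after 1 h detection.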
On the % scale 0 is the no-effect control and ±100 the full control effect.

CN1CCN(C)CC1
inactive: Potency [1] | Potency [2] | Potency [3] | Potency [4] | Potency [5] | Potency [6] | Potency [7] | Potency [8] | Potency [9] | Potency [10] | Potency [11] | Potency [12] | Potency [13] | Potency [14] | Potency [15] | Potency [16] | Potency [17]

CCOB(OCC)OCC
inactive: Potency [1] | Potency [2] | Potency [3] | Potency [4] | Potency [5] | Potency [6] | Potency [7] | Potency [8] | Potency [9] | Potency [10] | Potency [11] | Potency [12] | Potency [13] | Potency [14] | Potency [15] | Potency [16] | Potency [18] | Potency [17]

O=C(O)COc1nn(Cc2ccccc2)c2ccccc12
inactive: Potency [1] | Potency [2] | Potency [3] | Potency [4] | Potency [5] | Potency [6] | Potency [7] | Potency [8] | Potency [9] | Potency [10] | Potency [11] | Potency [12] | Potency [14] | Potency [19] | Potency [18] | Potency [17] | Potency [20]

CCCCCCC1CCC(=O)O1 (centres undefined)
inactive: Potency [1] | Potency [2] | Potency [3] | Potency [4] | Potency [5] | Potency [6] | Potency [7] | Potency [8] | Potency [9] | Potency [10] | Potency [11] | Potency [13] | Potency [14] | Potency [16] | Potency [19] | Potency [17] | Potency [20]

CCOC(=O)C(C)Oc1ccc(Oc2nc3ccc(Cl)cc3o2)cc1 (centres undefined)
inactive: Potency [1] | Potency [2] | Potency [3] | Potency [4] | Potency [5] | Potency [6] | Potency [7] | Potency [8] | Potency [9] | Potency [10] | Potency [11] | Potency [12] | Potency [14] | Potency [16] | Potency [19] | Potency [18] | Potency [17] | Potency [20]

CCCCCSCCCCC
inactive: Potency [1] | Potency [2] | Potency [3] | Potency [4] | Potency [5] | Potency [6] | Potency [7] | Potency [8] | Potency [9] | Potency [11] | Potency [12] | Potency [13] | Potency [14] | Potency [15] | Potency [16] | Potency [19] | Potency [18] | Potency [17] | Potency [20]

CCCCCCCCCCCCCCCBr
inactive: Potency [1] | Potency [2] | Potency [3] | Potency [4] | Potency [5] | Potency [6] | Potency [7] | Potency [8] | Potency [9] | Potency [10] | Potency [12] | Potency [13] | Potency [14] | Potency [15] | Potency [19] | Potency [17] | Potency [20]

NC(Cc1ccc(F)cc1)C(=O)O (centres undefined)
inactive: activity change, negative = cytotoxicity [1] 2.68% [at 8.39 µM] | activity change [2] -0.388% [at 5.22 µM, active compounds read high] | activation [3] 2.03% [at 6.97 µM] | activation [4] -0.478% [at 5.23 µM] | activation [5] 4.13% [at 5.99 µM] | activation [6] 1.09% [at 5.99 µM] | activity change, negative = cytotoxicity [7] 3.36% [at 5.99 µM] | activity change, negative = cytotoxicity [8] 9.8% [at 5.99 µM] | activity change, negative = cytotoxicity [9] -3.36% [at 5.99 µM] | activation [10] 1.84% [at 5.99 µM] | activation [15] -1.9% [at 8.39 µM] | activity change, negative = inhibition [16] -1.08% [at 8.39 µM] | activity change, negative = inhibition [19] -3.88% [at 8.39 µM] | activation [18] -31.2% [at 8.39 µM] | activation [17] 1.24% [at 8.39 µM] | activity change, negative = inhibition [20] 11.6% [at 8.38 µM]
